About 83,000 compounds went through this panel and 20% of them were active in at least one assay; those are over-represented in the sample as a whole.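 Treatment: one concentration, 48 hours, 96-well format. Scoring: percent growth, with anything below 10 considered active.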 Values without a mark were called inactive. Active and inactive are the calls of the source.

This assay relates to UACC-62 melanoma. Nature of the assay: NCI-60 one-dose screen, 48 h (100 = growth as untreated, 0 = no growth, -100 = all killed). To be noted: 10 µM unless noted. As to the method: Growth inhibition of the UACC-62 human tumor cell line is measured as a screen for anti-cancer activity. Cells are grown in 96 well plates and exposed to the test compound for 48 hours. Compounds are tested at a single concentration, which is 10^-5 M for most compounds. The reported endpoint is percent growth (GI% or GIPRCNT), where numbers from 0 - 100% represent growth inhibition, and numbers from -100% - 0 represent cell death. For example, a value of 40 represents 60% growth inhibition. A value of 0 means no net growth occurred over the course of the experiment. A value of -40 indicates 40% of cells at the beginning of the experiment died by the end of the experiment. A value of -100 means all cells are dead at the end of the experiment.
NCI-60 Human Tumor Cell Lines Screen was performed using the standard one-dose NCI protocol, which is described in more detail at https://dtp.cancer.gov/discovery_development/nci-60/default.htm.
Compounds with GIPRCNT values below 10 were considered active. Activity score was based on GIPRCNT using the following formula: […]
Score is 0 for GIPRCNT values of 100 or above, 50 for GIPRCNT values of 0, and 100 for GIPRCNT values of -100.
Regarding `CN1C(=O)NC(c2ccc3c(c2)OCO3)C=C1c1ccccc1` (stereo not given), the growth was 89.8%.

Consider `COc1cc2c(-c3cc4c(cc3CNCCc3ccc5c(c3)OCO5)OCO4)cccc2c(OC)c1O`, for which the growth was 79.1%. For `CC1(C)CC(=O)C2=C(C1)N(c1ccc(F)cc1F)C(N)=C(C#N)C2c1cc(Br)ccc1F` (stereo not given), the growth was 91.1%. For `CCOC(=O)c1cc(C(=O)c2ccc(OC)cc2)n2ccc(/C=C/c3cc[n+](CC(=O)c4ccc(OC)cc4)cc3)cc12` the value was 99.5%; for `COc1cc(C2C3=C(COC3=O)N(CCO)c3cc4c(cc32)OCO4)cc(OC)c1OC` (stereo not given), 22.2%; for `COc1c(Cl)c2c(c(OC)c1OC)-c1ccc(SC)c(=O)cc1[C@@H](NC(=O)OCC(F)(F)F)CC2`, 34.4%.

For the molecule `O=C(O)c1ccc(NCc2cn(-c3ccc(C(F)(F)F)cc3)nc2-c2ccc(C(=O)O)cc2)cc1`, the growth was 101%.

For `CC1(C)CC[C@]2(C(=O)O)CC[C@]3(C)C(=CC[C@@H]4[C@@]5(C)Cc6c([nH]c7ccccc67)C(C)(C)[C@@H]5CC[C@]43C)[C@@H]2C1`, the growth is 63.7%. The result for `Fc1ccc(-c2cn3c(nc4ccccc43)c(-c3ccccc3)n2)cc1` reads 78.9%.

For the molecule `O=Cc1cc2ccccc2nc1Oc1ccc(C(F)(F)F)cc1`, the growth is 72.5%.

Turning to `Cc1ccc(-n2cc(-c3ccccc3)c3c2N=NN2CCN=C32)cc1`, the growth was 82.3%. On to `Cc1cc(C(=O)/C=C/c2ccc[nH]2)ccc1-n1ccc(C(F)(F)F)n1`, for which the growth is 84%.

On to `COc1cccc(-c2ccc3c(c2)NC(=O)/C3=C\c2ccc[nH]2)c1`, for which the growth was 44.3%.

With `CCCOC(=O)N[C@H]1CCc2cc(OC)c(OC)c(OC)c2-c2ccc(SC)c(=O)cc21`, the growth is 41.5%. For `CC(C)(C)[Si](C)(C)OC1[C@@H](O[Si](C)(C)C(C)(C)C)[C@@H](CNC(=O)NC(=O)CCl)O[C@H]1n1cnc2c(NC(=O)Nc3ccccc3)ncnc21` (stereo not given in full) the value was -61.5% (active). The result for `O=S(=O)(NCCCNc1nccc(-c2c(-c3cccc(F)c3)nc3sccn23)n1)c1cccc(F)c1` reads 6.36% (active); that for `COc1cc(/C=C2\COc3ccc(-c4ccccc4)cc3C2=O)cc(OC)c1`, 75.9%; that for `COc1cc(-c2csc(NC(=O)c3cc(F)cc(C(F)(F)F)c3)n2)cc(OC)c1OC`, 43.6%. For `CN1CCN(C(=O)[C@]23CCC(C)(C)C[C@H]2C2=CC[C@@H]4[C@@]5(C)C/C(=C/c6cccnc6)C(=O)C(C)(C)[C@@H]5CC[C@@]4(C)[C@]2(C)CC3)CC1` the value was 52.8%. Regarding `O=C1Nc2ccccc2/C1=C\c1c(-c2ccccc2)nc2ccccn12`, the growth is 33.4%.

For `C=C1C(=O)O[C@H]2[C@H]1CC/C(CNC(=O)c1cccc3ccccc13)=C\CC[C@@]1(C)O[C@@H]21`, the growth is 31.4%. The result for `O=C1/C=C/[C@@H](O)[C@@H]2C[C@@H](O)C[C@H]2/C=C/CCC[C@H](CCc2cccc3ccccc23)O1` reads 11.9%. For `N#CC(C#N)=Cc1cc2ccccc2nc1Oc1ccc(C(F)(F)F)cc1` the value was 78.4%. On to `O=C(/C=C/c1ccc[nH]1)c1ccc(-n2ccc(C(F)(F)F)n2)c(F)c1`, for which the growth is 84.9%. As to `O=C(/C=C/c1ccc(Cl)cc1)c1ccc(NC(=O)N2CCN(c3cc4c(cc3F)c(=O)c(C(=O)O)cn4C3CC3)CC2)cc1`, the growth is 76.1%. The result for `NC(=O)Nc1ccc(-n2cnc3cc(-c4ccc(O)cc4)ccc32)cc1` reads 108%.

In the case of `O=C(/C=C/c1ccc(F)cc1)c1ccc(NC(=O)N2CCN(c3cc4c(cc3F)c(=O)c(C(=O)O)cn4C3CC3)CC2)cc1`, the growth was 78.2%. The result for `COc1ccc(CCn2cncc2-c2c[nH]c3ccccc23)cc1` reads 81.6%. For `COc1ccc(C(=O)C2C(C#N)C(C#N)C3c4ccccc4C=CN23)cc1` (stereo not given) the value was 63%. The result for `O=C(/C=C(O)/C=C/c1ccc(SC(F)(F)F)cc1)/C=C/c1ccc(SC(F)(F)F)cc1` reads 75.9%. As to `COc1ccc(OC)c(CCn2cncc2-c2c[nH]c3ccccc23)c1`, the growth was 59.2%. For `CCOC(=O)c1cc(C(=O)c2ccc(OC)c(OC)c2)n2c1ccc1ccccc12` the value was 74.3%.

Turning to `COc1cc2c(=O)n(CCCN(C)C)c3c4cc5c(cc4ccc3c2cc1OC)OCO5`, the growth was 59.4%. The result for `COc1ccc(C(=O)c2cc(C)c(OC)c(C)c2)c(OC)c1NC(C)=O` reads 31.6%. For `N#C/C(=C\c1cccc(C#N)c1)c1ccccc1` the value was 108%; for `Cn1ccnc1C(=O)/C=C/c1ccc(CC(=O)Nc2ccc(F)cc2)cc1`, 54.3%; for `CCCCOc1ccc(/C=N/Nc2cc(C)nc3ccc(Br)cc23)cc1`, 87.3%. The result for `COC(=O)/C=C1\S/C(=N\NC(=O)c2cc3ccc2/C=C\c2ccc(cc2)/C=C\3)N(Cc2ccccc2)C1=O` reads 51.9%; that for `CN(C)c1ccc(C2C(C#N)=C(/N=C/c3ccccc3)Oc3c2ccc2ccccc32)cc1` (stereo not given), 49.2%; that for `CN1CCN(C(=O)[C@]23CCC(C)(C)C[C@H]2C2=CC[C@@H]4[C@@]5(C)C/C(=C/c6ccncc6)C(=O)C(C)(C)[C@@H]5CC[C@@]4(C)[C@]2(C)CC3)CC1`, 61%.

The values are drawn from PubChem BioAssay (NCI).
